The source of these data is PubChem BioAssay (NCI).

This is part of a sample that, as a whole, favours compounds with a hit. Of some 83,000 tested, about 20% had one in any assay.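 Each cell line was grown in a 96-well plate and treated with one concentration of compound for 48 hours. Values below 10 were considered active.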 Unmarked numbers belong to inactive results. Calls of active or inactive are those of the source.

Test systems include SK-MEL-2 melanoma; SN12C renal; UO-31 renal; TK-10 renal; ACHN renal; CAKI-1 renal; A498 renal; CCRF-CEM leukemia; MOLT-4 leukemia.
Holding throughout (experiment): NCI-60 one-dose screen, 48 h (100 = growth as untreated, 0 = no growth, -100 = all killed)
Holding throughout (conditions): 10 µM unless noted

Turning to `Cc1c(NCC(=O)Nc2nc3ccccc3[nH]2)c(=O)n(-c2ccccc2)n1C`, the growth is 104% with SK-MEL-2 melanoma; 99.4% in the assay on SN12C renal; 81.5% in the assay with UO-31 renal; 117% in the assay with TK-10 renal; 97.3% in the assay with ACHN renal; 97.9% in the assay on CAKI-1 renal. In addition, the values for the growth in the assay with A498 renal, with CCRF-CEM leukemia and with MOLT-4 leukemia were 74%, 93.3% and 104%, respectively.
For the compound `O=C1c2[nH]cc(CN[C@@H]3CCCN3)c2C(=O)c2c1c(O)c1ccccc1c2O`, the growth in the assay with SK-MEL-2 melanoma is -17.3% (active); in the assay with SN12C renal it was -32% (active); in the assay on UO-31 renal it was -31.1% (active); with TK-10 renal it was -89.3% (active); in the assay with ACHN renal, -92.8% (active); in the assay with CAKI-1 renal it was -18.4% (active). Also, the figures for the growth in the assay with A498 renal, with CCRF-CEM leukemia and in the assay on MOLT-4 leukemia were 38.1%, -85.6% (active) and -84.7% (active), respectively.
Turning to `O=C(Nc1ccc(Cl)c(Cl)c1)OCn1ncc2ccc([N+](=O)[O-])cc21`, the growth is 85% in the assay with SK-MEL-2 melanoma; 95.1% in the assay with SN12C renal; 45.9% with UO-31 renal; 92.9% in the assay on TK-10 renal; 83.5% in the assay on ACHN renal; 73% in the assay on CAKI-1 renal. Besides, the growth in the assay on A498 renal was 60.1%; in the assay with CCRF-CEM leukemia, 81.8%; in the assay on MOLT-4 leukemia it was 70.6%.
Turning to `CCOC(=O)c1c(Cl)c2c(n1Cc1ccc(OC)cc1)-c1oncc1CCC2`, the growth in the assay on SK-MEL-2 melanoma was 103%; in the assay on SN12C renal, 57.6%; in the assay with UO-31 renal, 66.2%; in the assay with TK-10 renal it was 84.8%; in the assay with ACHN renal, 73.9%; in the assay with CAKI-1 renal, 56.1%. Moreover, the growth with A498 renal was 65.5%; with CCRF-CEM leukemia, 62.2%; in the assay on MOLT-4 leukemia it was 72.1%.
On to `Cc1ccc(-c2c3c(N)c4c(nc3nc3c2c(C)nn3-c2ccccc2)CCCC4)cc1`, for which the growth is 96% in the assay on SK-MEL-2 melanoma; 99.8% with SN12C renal; 88% with UO-31 renal; 102% in the assay with TK-10 renal; 97.7% in the assay on ACHN renal; 93.2% in the assay with CAKI-1 renal. The growth was 92.2% in the assay on A498 renal, 82.7% in the assay with CCRF-CEM leukemia and 92.6% in the assay with MOLT-4 leukemia.
Turning to `Cc1nc2cc(Nc3nc(Cl)nc(Nc4ccc(F)cc4)n3)ccc2n1Cc1ccccc1`, the growth in the assay on SK-MEL-2 melanoma is 111%; in the assay on SN12C renal, 77.9%; with UO-31 renal it was 80.7%; in the assay with TK-10 renal it was 58.5%; with ACHN renal it was 36.2%; in the assay on CAKI-1 renal it was 87.7%. In addition, the growth with A498 renal was 69.3%; in the assay on CCRF-CEM leukemia, 78.5%; with MOLT-4 leukemia, 90.6%.
Turning to `CCCCC(CCCC)(S(=O)(=O)CC)S(=O)(=O)CC`, the growth was 108% with SK-MEL-2 melanoma; 102% with SN12C renal; 84.6% in the assay with UO-31 renal; 99.2% with TK-10 renal; 105% with ACHN renal; 93.6% in the assay on CAKI-1 renal. Further, the growth was 88.7% with A498 renal, 91.5% in the assay on CCRF-CEM leukemia and 93.6% in the assay on MOLT-4 leukemia.
Consider `CCCCCCCCCCCCSC1=CC(=O)C=CC1=O`, for which the growth was 90.1% in the assay with SK-MEL-2 melanoma; 55.1% in the assay on SN12C renal; 52.8% in the assay on UO-31 renal; 118% with TK-10 renal; 81% with ACHN renal; 52.6% in the assay with CAKI-1 renal. Besides, the figures for the growth with A498 renal, in the assay on CCRF-CEM leukemia and in the assay with MOLT-4 leukemia were 107%, -10% (active) and -0.985% (active), respectively.
On to `Fc1ccccc1Nc1ccc2nnc(-c3ccncc3)n2n1`, for which the growth in the assay on SK-MEL-2 melanoma was 92.8%; with SN12C renal, 103%; in the assay with UO-31 renal, 88%; with TK-10 renal, 114%; in the assay on ACHN renal, 99.6%; with CAKI-1 renal, 102%. For the same compound, the figures for the growth in the assay with A498 renal, with CCRF-CEM leukemia and in the assay on MOLT-4 leukemia were 95.6%, 96.1% and 98.8%, respectively.
As to `COc1cccc(Nc2nc(NCCO)c3ccccc3n2)c1`, the growth in the assay on SK-MEL-2 melanoma was 103%; in the assay on SN12C renal, 81.6%; in the assay with UO-31 renal, 74.4%; in the assay with TK-10 renal, 106%; with ACHN renal it was 79.7%; with CAKI-1 renal, 70.6%. Also, the growth is 43.8% with A498 renal, 22.4% in the assay with CCRF-CEM leukemia and 48.1% in the assay on MOLT-4 leukemia.
Take `CCOC(=O)c1c(Cl)c2c(n1Cc1cc(OC)cc(OC)c1)-c1oncc1CCC2`: the growth with SK-MEL-2 melanoma was 44.6%; in the assay with SN12C renal it was 38.9%; with UO-31 renal, 44.6%; in the assay on TK-10 renal it was 55.1%; in the assay with ACHN renal it was 48.3%; in the assay with CAKI-1 renal it was 31.3%. Also, the figures for the growth in the assay on A498 renal, in the assay on CCRF-CEM leukemia and in the assay with MOLT-4 leukemia were -13% (active), 7.48% (active) and 30%, respectively.
Turning to `COc1ccc(-c2nc3sc(C)nn3c2-c2nc3cc(C)c(C)cc3[nH]2)cc1`, the growth was 104% with SK-MEL-2 melanoma; 87.5% in the assay with SN12C renal; 85.9% in the assay on UO-31 renal; 118% with TK-10 renal; 89.7% with ACHN renal; 89.8% in the assay with CAKI-1 renal. Moreover, the growth in the assay with A498 renal was 102%; in the assay with CCRF-CEM leukemia, 85.9%; in the assay on MOLT-4 leukemia, 78.1%.
Consider `COc1ccc(/C=C2\CN(Cc3cn(CCCNc4ccnc5cc(Cl)ccc45)nn3)C/C(=C\c3ccc(OC)cc3)C2=O)cc1`, for which the growth in the assay with SK-MEL-2 melanoma is 90.4%; in the assay on SN12C renal it was 67%; with UO-31 renal, 54.7%; in the assay with TK-10 renal it was 94.9%; with ACHN renal it was 79.6%; in the assay on CAKI-1 renal, 92.6%. Moreover, the growth in the assay with A498 renal is 52.9%; in the assay on CCRF-CEM leukemia it was 1.02% (active); with MOLT-4 leukemia it was 32.2%.
Regarding `COc1cc(C2=NN(c3ccc(S(N)(=O)=O)cc3)C(c3ccc(Cl)cc3)C2)cc(OC)c1OC` (centres undefined), the growth was 66.9% in the assay with SK-MEL-2 melanoma; 51% in the assay on SN12C renal; 23.2% in the assay on UO-31 renal; 45.9% in the assay with TK-10 renal; 46.5% in the assay with ACHN renal; 53.3% in the assay with CAKI-1 renal. The growth was 35.4% in the assay with A498 renal, 20.7% in the assay with CCRF-CEM leukemia and 16.6% in the assay with MOLT-4 leukemia.
Regarding `O=c1oc2ccccc2cc1-c1csc(N/N=C/c2cc3ccccc3nc2Cl)n1`, the growth is 106% with SK-MEL-2 melanoma; 90.6% in the assay with SN12C renal; 91% in the assay with UO-31 renal; 116% with TK-10 renal; 101% in the assay with ACHN renal; 87.5% with CAKI-1 renal. Also, the growth is 111% in the assay with CCRF-CEM leukemia and 132% with MOLT-4 leukemia.
